This is a sample that favours compounds with a hit; in the whole collection about 1.6% have one here.
KCNQ2 pot: enhances the rat KCNQ2 potassium channel. AID 2239. 310,000 tested, 0.54% active. B-score at 10 µM. CHO-K1 KCNQ2, FluxOR thallium flux fluorescence; stronger effect = higher value;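 active means fluorescence ratio B-score at least 3 SD of library B-scores, with initial fluorescence B-score within 3 of them, cut at about 5.3 in these data; same plate scores as AID 2156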;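 further: B-score of peak minus minimum over baseline fluorescence ratio after K+ and Tl+ stimulus; positive B-score means potentiation of KCNQ2 with more thallium influx and brighter signal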
KCNQ2 block: inhibitors of rat KCNQ2 potassium channel | O88943 | CHO-K1 KCNQ2, FluxOR thallium flux, 20 min; stronger effect = lower value | B-score at 10 µM | 310,000 tested, 1.1% active;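 active means fluorescence ratio B-score at most minus 3 library SDs, with starting brightness B-score within 2 library SDs, cut at about -5.5 in these data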
Numbers stand for hits.

Results for CC(Oc1ccc(F)cc1)C(=O)Nc1ccccc1N1CCCCC1 (centres undefined) ?
KCNQ2 pot: inactive; KCNQ2 block: -7.7

How did CCOc1ccccc1NC(=O)C(OC(=O)c1cc(C)oc1C)c1ccccc1 (centres undefined) do in these assays?
KCNQ2 pot: inactive; KCNQ2 block: -5.82

Results for COC(=O)CNC(c1ccccc1)c1cc(C)ccc1NC(=O)CNC(=O)OCc1ccccc1 (centres undefined) ?
KCNQ2 pot: inactive; KCNQ2 block: -5.8

What do the screens show for `Cc1ccccc1CSCc1nc(N)nc(Nc2ccccc2C)n1`?
KCNQ2 pot: inactive; KCNQ2 block: inactive

What do the screens show for `COc1ccc(CNCCC(c2ccccc2)c2ccc(OC(C)C)cc2)cc1OC` (centres undefined)?
KCNQ2 block: inactive

What do the screens show for `O=C(NC1CCCN(CCc2ccccc2)C1)C1CCCC1` (centres undefined)?
KCNQ2 pot: inactive; KCNQ2 block: -6.8

How did CCC1CCCCN1S(=O)(=O)c1ccc(C(=O)N(CCCN(C)C)c2nc3cc4c(cc3s2)OCO4)cc1 (centres undefined) do in these assays?
KCNQ2 pot: inactive; KCNQ2 block: inactive

What do the screens show for `Cc1cccc(NC(=O)CCCCCN2C(=O)[C@@H]3Cc4ccccc4CN3C2=O)c1`?
KCNQ2 block: inactive

What do the screens show for `CC1CCN(C(=O)C(C)NCc2ccc(F)cc2)CC1` (centres undefined)?
KCNQ2 pot: inactive; KCNQ2 block: inactive

How did CC(=O)/C(C#N)=C1\NC(=O)C(Cc2ccc(F)cc2)S1 (centres undefined) do in these assays?
KCNQ2 pot: inactive; KCNQ2 block: inactive

Results for Cc1ccc(C(c2nnnn2C(C)(C)C)N(Cc2ccco2)Cc2cccs2)cc1 (centres undefined) ?
KCNQ2 pot: inactive; KCNQ2 block: -6.2

How did COc1cccc(-c2noc(-c3ccc(Cl)nc3)n2)c1 do in these assays?
KCNQ2 block: inactive

Results for O=C(Nc1ccccc1)c1ccc2nc(-c3ccco3)c(-c3ccco3)nc2c1 ?
KCNQ2 pot: inactive; KCNQ2 block: -6.5

What do the screens show for `C=C(C)c1cccc(C(C)(C)NC(=O)NC2CCN(Cc3ccccc3)CC2)c1`?
KCNQ2 pot: inactive; KCNQ2 block: inactive

What do the screens show for `CC(C(=O)Nc1ccccc1Oc1ccccc1)c1ccccc1` (centres undefined)?
KCNQ2 pot: 8.9; KCNQ2 block: inactive

What do the screens show for `Cc1ccccc1OC(=O)n1c(=S)oc2cc(Cl)ccc21`?
KCNQ2 pot: 6.9; KCNQ2 block: inactive

What do the screens show for `O=C(Cc1cccs1)N1CCN(c2ccc(F)cc2)CC1`?
KCNQ2 pot: inactive; KCNQ2 block: inactive

How did CC(C)(C)n1nnnc1C(c1ccc(C(F)(F)F)cc1)N(Cc1ccc(F)cc1)Cc1ccco1 (centres undefined) do in these assays?
KCNQ2 pot: inactive; KCNQ2 block: -6.5

How did CCN(CC)CCNC(=O)c1ccc(NC(=O)c2cn(-c3ccc(F)cc3)nc2-c2cccc(OC)c2)cc1 do in these assays?
KCNQ2 block: inactive

Results for Cc1cccc(C)c1OCC(=O)NCc1ccccc1 ?
KCNQ2 pot: inactive; KCNQ2 block: -6.4

How did Cc1cc(/C=N/n2cnnc2)c(C)n1-c1ccc(OCc2ccc(F)cc2)cc1 do in these assays?
KCNQ2 pot: inactive; KCNQ2 block: -6.18

Results for Cc1ccc(NC(=O)N2CCCC2C(=O)Nc2c(C)cc(C)cc2C)cc1 (centres undefined) ?
KCNQ2 pot: inactive; KCNQ2 block: inactive

How did CC(=O)c1c(C)[nH]c(C(=O)Nc2nc(-c3ccc(-c4ccccc4)cc3)cs2)c1C do in these assays?
KCNQ2 pot: inactive; KCNQ2 block: -7.6

How did CCOc1ccc(CCn2c(-c3ccco3)nc3ccccc3c2=O)cc1OCC do in these assays?
KCNQ2 pot: inactive; KCNQ2 block: -6.9

Results for O=C(NCc1ccc2c(c1)OCO2)c1nc(S(=O)(=O)Cc2ccccc2)ncc1Cl ?
KCNQ2 block: inactive

What do the screens show for `Cc1cccc(NC(=O)c2nc(-c3ccccc3)n(-c3ccccc3)n2)c1C`?
KCNQ2 pot: inactive; KCNQ2 block: -8.2

Results for CN(C(=O)CC(NC(=O)c1ccccc1Cl)c1ccccc1)c1ccccc1 (centres undefined) ?
KCNQ2 pot: inactive; KCNQ2 block: -5.66

What do the screens show for `COc1cc(/C=N/NC2=NC(C)(C)Cc3ccccc32)cc(OC)c1OC`?
KCNQ2 pot: inactive; KCNQ2 block: -5.6

What do the screens show for `Cc1cccc(C(=O)Nc2ccc(C(=O)/C=C/c3cccnc3)cc2)c1`?
KCNQ2 block: inactive

What do the screens show for `O=C(NCCOc1ccc(Cl)cc1)c1ccco1`?
KCNQ2 block: inactive

How did CC(=O)Nc1cc2nc(C)n(Cc3ccccc3[N+](=O)[O-])c2nc1C do in these assays?
KCNQ2 block: inactive

What do the screens show for `CCN(CC)C(=O)Cn1c(=O)n(CC(=O)N2CCCCC2)c(=O)c2sccc21`?
KCNQ2 block: inactive

How did CNC(=O)CSc1nnc(NC(=O)C2CC(=O)N(c3ccccc3OC)C2)s1 (centres undefined) do in these assays?
KCNQ2 block: inactive

How did CN(c1ccccc1C(=O)Nc1cccc([N+](=O)[O-])c1)S(=O)(=O)c1ccccc1 do in these assays?
KCNQ2 block: inactive

What do the screens show for `COc1ccc(CC(C(=O)Nc2ccc(OC)cc2)c2nn[nH]n2)cc1` (centres undefined)?
KCNQ2 block: inactive

Results for Cc1ccc(C)c(NC(=O)c2ccccc2O)c1 ?
KCNQ2 pot: inactive; KCNQ2 block: inactive

What do the screens show for `Cc1ccccc1N1CCN(c2ncnc3c2cnn3Cc2ccc(Cl)cc2)CC1`?
KCNQ2 pot: inactive; KCNQ2 block: -5.72

What do the screens show for `O=C(Nc1cccc(Cl)c1)N(CCN1CCOCC1)Cc1ccccc1F`?
KCNQ2 block: inactive

How did O=C(CSc1nnnn1-c1ccc(C(=O)O)cc1)NC1CC1 do in these assays?
KCNQ2 pot: inactive; KCNQ2 block: inactive

Results for CCc1ccccc1NC(=O)NNS(=O)(=O)c1cc(C)ccc1C ?
KCNQ2 block: inactive

What do the screens show for `CCN(CC)CC#CCOC(c1ccccc1)c1ccccc1`?
KCNQ2 block: inactive

What do the screens show for `CC(C)C(C(=O)NCC1CCCO1)N(C(=O)CNS(=O)(=O)c1ccccc1)C1CCCCC1` (centres undefined)?
KCNQ2 block: inactive

Results for CCc1nnc(NC(=O)c2cc(C)nc3ccccc23)s1 ?
KCNQ2 pot: inactive; KCNQ2 block: -6.3

How did CC(C)C[C@H]1CN=C(Nc2ccccc2)N1CCCC1CCCCC1 do in these assays?
KCNQ2 pot: inactive; KCNQ2 block: -5.6

Results for CCN(CC)S(=O)(=O)c1ccc(-c2nnc(SC)o2)cc1 ?
KCNQ2 pot: inactive; KCNQ2 block: inactive

How did CCCc1cc(=O)[nH]c(SCCCCN2C(=O)c3ccccc3C2=O)n1 do in these assays?
KCNQ2 block: inactive

Results for CCCn1nnnc1NCc1cccc(OC)c1 ?
KCNQ2 block: inactive

What do the screens show for `Nc1ccc(-c2cnc[nH]2)cc1[N+](=O)[O-]`?
KCNQ2 pot: inactive; KCNQ2 block: inactive

What do the screens show for `COc1ccccc1C(=O)Nc1ccc2c(c1)CN(Cc1cnc(C)s1)CC2`?
KCNQ2 pot: inactive; KCNQ2 block: inactive

What do the screens show for `CCOC(=O)c1cc(C)n(S(=O)(=O)c2ccc(C)cc2)c1C`?
KCNQ2 pot: inactive; KCNQ2 block: -6.6

What do the screens show for `O=Nc1c(O)n(Cc2c(Cl)cccc2Cl)c2ccccc12`?
KCNQ2 pot: inactive; KCNQ2 block: inactive

Results for N#CC(C#N)=Cc1c[nH]c(=O)c(C#N)c1Nc1ccccc1 ?
KCNQ2 block: inactive

How did O=c1cc(COc2ccccc2[N+](=O)[O-])nc2sccn12 do in these assays?
KCNQ2 block: inactive
